# Measurements from PubChem BioAssay (NCATS).
# Several values for one entry are separate records, joined by “and”; a condition that tells them apart may be missing. Identical values can stand only once. Values without a mark were called inactive. Inconclusive results are not listed. Activity calls are given as the source filed them. Unless noted, the call rests on the fitted dose curve; in most records, active means well fitted curve in either direction with a large enough effect (not every such curve was filed as active); inconclusive means small, poorly fitted or top-dose-only effect, or another doubt; inactive means flat fitted curve, though single readings scatter.
# What was measured:
# [1] = target: Lysosomal acid glucosylceramidase (Homo sapiens) (UniProt P04062); test: Glucocerebrosidase-p2 (AID 348; in the data active means potency below about 10 µM; further: potency means the concentration at half of the fitted maximal effect); settings: purified GBA, blue fluorogenic substrate, 40 min
# Sequence of Lysosomal acid glucosylceramidase (Homo sapiens) (P04062 whole entry, looked up): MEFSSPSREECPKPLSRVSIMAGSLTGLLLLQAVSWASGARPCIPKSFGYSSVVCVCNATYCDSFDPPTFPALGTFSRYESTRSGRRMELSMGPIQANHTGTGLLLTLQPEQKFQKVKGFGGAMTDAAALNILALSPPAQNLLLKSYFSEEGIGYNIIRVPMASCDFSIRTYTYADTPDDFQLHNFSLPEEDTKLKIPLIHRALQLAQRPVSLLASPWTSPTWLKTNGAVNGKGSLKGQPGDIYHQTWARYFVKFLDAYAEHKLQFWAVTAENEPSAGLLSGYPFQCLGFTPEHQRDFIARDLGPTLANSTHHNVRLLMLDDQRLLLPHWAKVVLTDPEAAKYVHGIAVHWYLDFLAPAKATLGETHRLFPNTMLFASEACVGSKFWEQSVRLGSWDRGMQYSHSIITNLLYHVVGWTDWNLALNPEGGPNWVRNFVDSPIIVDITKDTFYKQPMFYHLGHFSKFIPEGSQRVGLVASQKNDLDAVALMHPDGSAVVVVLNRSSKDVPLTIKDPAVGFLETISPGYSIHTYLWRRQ
# Method in brief: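 Normal human glucocerebrosidase (0.2 nM) with blue fluorogenic substrate (80 uM final) in citrate/phosphate pH 5.9 with 10mM sodium taurocholate, 0.01% tween-20; 40 min RT, NaOH/glycine stop; fluorescence Ex 365/Em 440; AC50 from a titration from 0.6 nM upwards.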
# [2] = AP1 Signaling Pathway (AID 357); settings: ME-180 (cervical carcinoma) AP-1-bla reporter, EGF-induced, beta-lactamase ratio, 5 h;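 further: ME-180 reporter cells stimulated with EGF at its EC50 level; on the % scale 0 is the no-effect control and ±100 the full control effect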
# Method in brief: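 Cells are seeded overnight, exposed to compound titrations and an EC50 level of EGF for 5 hours at 37 °C, then loaded with CCF4 dye for 2.5 hours. Beta-lactamase activity under the AP-1 element is read as a blue/green ratio.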
# [3] = target: Cytochrome P450 1A2 (Homo sapiens) (UniProt P05177); test: p450-cyp1a2 (AID 410; calls by dose curve; further: potency means the concentration at half of the fitted maximal effect;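 on activity change, negative = inhibition: -100% = full effect of reference inhibitor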); settings: recombinant CYP1A2, luciferin-ME demethylation, luminescence; series mostly up to 57 µM
# Sequence of Cytochrome P450 1A2 (Homo sapiens) (P05177 whole entry, looked up): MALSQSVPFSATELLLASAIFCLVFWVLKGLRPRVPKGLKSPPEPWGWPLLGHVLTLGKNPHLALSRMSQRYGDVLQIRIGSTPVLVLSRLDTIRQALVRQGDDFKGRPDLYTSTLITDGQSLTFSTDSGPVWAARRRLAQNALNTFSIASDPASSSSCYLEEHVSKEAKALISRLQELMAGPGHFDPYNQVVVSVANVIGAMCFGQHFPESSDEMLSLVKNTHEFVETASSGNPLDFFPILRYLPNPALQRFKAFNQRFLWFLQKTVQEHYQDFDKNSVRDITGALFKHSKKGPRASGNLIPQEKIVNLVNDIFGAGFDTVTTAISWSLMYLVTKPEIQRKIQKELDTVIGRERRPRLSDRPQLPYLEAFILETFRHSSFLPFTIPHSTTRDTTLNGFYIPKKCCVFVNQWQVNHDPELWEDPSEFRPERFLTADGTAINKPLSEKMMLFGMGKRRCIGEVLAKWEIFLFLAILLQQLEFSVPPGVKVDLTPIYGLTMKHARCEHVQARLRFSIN
# Method in brief: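 Read-out is luminescence from luciferin produced by CYP1A2 demethylation of Luciferin-ME (100uM, at Km). Detection reagent stopped the 60 min NADPH-dependent reaction; signals were normalized to 57 uM furafylline.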
# [4] = NFAT Signaling Pathway (AID 444); settings: Jurkat NFAT-bla M1, carbachol, beta-lactamase ratio, 5 h;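 further: carbachol stimulus at about its EC50 of 1 µM final; on the % scale 0 is the no-effect control and ±100 the full control effect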
# Method in brief: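 Jurkat cells with NFAT-driven β-lactamase reporter and co-expressed M1 receptor, stimulated with carbachol (final 1 uM, ~EC50), compound titration, 5 h at 37 °C. CCF4 loaded 1 h at RT; 460/530 nm ratio gave %activity and AC50.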
structure (smiles),measurement,setting,value
O=C(O)CP(=O)(O)O,Potency,[1],> 11.4 µM
same,"activity change, negative = inhibition",[2]; at 7.69 µM (top of the series),0.401%
same,"activity change, negative = inhibition",[2]; at 38 µM (top of the series),7.05%
same,Potency,[3],inactive
same,"activity change, negative = inhibition",[4]; at 7.69 µM (top of the series),-1.52%
same,"activity change, negative = inhibition",[4]; at 38 µM (top of the series),3.66%
CC(C)(C)NCC(O)c1cc(O)cc(O)c1 (configuration not stated),"activity change, negative = inhibition",[2]; at 17.2 µM (top of the series),-16.4%
CCNC(=O)N1CCN(CCCC(c2ccc(F)cc2)c2ccc(F)cc2)CC1,"activity change, negative = inhibition",[2]; at 38 µM (top of the series),1.34%
CC(=O)Oc1cc(C(C)C)c(OCCN(C)C)cc1C,"activity change, negative = inhibition",[2]; at 17.2 µM (top of the series),7.18%
same,"activity change, negative = inhibition",[2]; at 38 µM (top of the series),22.7%
same,Potency,[3],7.94 µM (active) and 3.16 µM (active)
Cc1ccc(S(=O)(=O)NC(=O)NN2CCCCCC2)cc1,"activity change, negative = inhibition",[2]; at 17.2 µM (top of the series),-5.47% and 3%
same,"activity change, negative = inhibition",[2]; at 38 µM (top of the series),4.52%
OC(CCN1CCCCC1)(c1ccccc1)C1CCCCC1 (configuration not stated),"activity change, negative = inhibition",[2]; at 17.2 µM (top of the series),5.32%
CN(C)[C@@H]1C(=O)C(C(N)=O)=C(O)[C@@]2(O)C(=O)C3=C(O)c4c(O)ccc(Cl)c4[C@@H](O)[C@H]3C[C@@H]12,"activity change, negative = inhibition",[2]; at 17.2 µM (top of the series),-3.11%
CN(C)C(=O)Oc1cccc([N+](C)(C)C)c1,"activity change, negative = inhibition",[2]; at 17.2 µM (top of the series),6.9% and 1.34% and 7.06%
same,"activity change, negative = inhibition",[2]; at 38 µM (top of the series),-1.33%
same,Potency,[3],inactive
CCOC(=O)C1=C(C)NC(C)=C(C(=O)OC)C1c1cccc(Cl)c1Cl (configuration not stated),"activity change, negative = inhibition",[2]; at 17.2 µM (top of the series),-7.25%
c1ccc2c(c1)CCCC2C1=NCCN1 (configuration not stated),"activity change, negative = inhibition",[2]; at 17.2 µM (top of the series),6.93%
C[C@]12CCC(=O)C=C1CC[C@@H]1[C@@H]2C(=O)C[C@@]2(C)[C@H]1CC[C@]2(O)C(=O)CO,"activity change, negative = inhibition",[2]; at 17.2 µM (top of the series),7.64%
Cc1ccc(Cl)c(Nc2ccccc2C(=O)O)c1Cl,"activity change, negative = inhibition",[2]; at 17.2 µM (top of the series),-18.4%
same,"activity change, negative = inhibition",[2]; at 38 µM (top of the series),-15.5%
same,Potency,[3],inactive
C[n+]1cc2c3c(ccc2c2ccc4cc5c(cc4c21)OCO5)OCO3,"activity change, negative = inhibition",[2]; at 17.2 µM (top of the series),-119% (active)
same,"activity change, negative = inhibition",[2]; at 38 µM (top of the series),-111% (active)
same,Potency,[3],3.98 µM (active) and 10 µM (active)
CSc1ccc(C(=O)c2[nH]c(=O)[nH]c2C)cc1,"activity change, negative = inhibition",[2]; at 38 µM (top of the series),-4.8%
CC(=O)OC(C)C[N+](C)(C)C (configuration not stated),"activity change, negative = inhibition",[2]; at 17.2 µM (top of the series),11.1%
CCCCNc1ccc(C(=O)OCCN(C)C)cc1,"activity change, negative = inhibition",[2]; at 17.2 µM (top of the series),-19.5%
same,"activity change, negative = inhibition",[2]; at 38 µM (top of the series),22.1%
CNCCCN1c2ccccc2CCc2ccccc21,"activity change, negative = inhibition",[2]; at 17.2 µM (top of the series),29.5% and 18.8%
C(=C\c1ccccc1)/CN1CCN(C(c2ccccc2)c2ccccc2)CC1,"activity change, negative = inhibition",[2]; at 17.2 µM (top of the series),-4.86%
COc1ccc2c(c1OC)C(=O)O[C@@H]2[C@H]1c2c(cc3c(c2OC)OCO3)CCN1C,"activity change, negative = inhibition",[2]; at 17.2 µM (top of the series),-3.96%
CCCN(CCC)C(=O)C(CCC(=O)O)NC(=O)c1ccccc1 (configuration not stated),"activity change, negative = inhibition",[2]; at 17.2 µM (top of the series),1.43%
CCCC(C(=O)OCCN(CC)CC)(c1ccccc1)c1ccccc1,"activity change, negative = inhibition",[2]; at 17.2 µM (top of the series),16.9%
same,"activity change, negative = inhibition",[2]; at 38 µM (top of the series),20.9%
same,Potency,[3],inactive
Brc1c(NC2=NCCN2)ccc2nccnc12,"activity change, negative = inhibition",[2]; at 17.2 µM (top of the series),-0.374%
same,"activity change, negative = inhibition",[2]; at 38 µM (top of the series),6.19%
same,Potency,[3],inactive
CCn1cc(C(=O)O)c(=O)c2cc3c(cc21)OCO3,"activity change, negative = inhibition",[2]; at 17.2 µM (top of the series),-4.15%
same,"activity change, negative = inhibition",[2]; at 38 µM (top of the series),-1.96%
same,Potency,[3],5.01 µM (active) and 2.51 µM (active)
CC(C)[N+](C)(CCOC(=O)C1c2ccccc2Oc2ccccc21)C(C)C,"activity change, negative = inhibition",[2]; at 17.2 µM (top of the series),12.1% and 5.76%
same,"activity change, negative = inhibition",[2]; at 38 µM (top of the series),3.91%
C=CCc1ccccc1OCC(O)CNC(C)C (configuration not stated),"activity change, negative = inhibition",[2]; at 17.2 µM (top of the series),12.6%
O=C(CCNNC(=O)c1ccncc1)NCc1ccccc1,"activity change, negative = inhibition",[2]; at 17.2 µM (top of the series),-5.47% and 0.412%
same,"activity change, negative = inhibition",[2]; at 38 µM (top of the series),1.11%
same,Potency,[3],31.6 µM (active) and 12.6 µM (active)
Cc1nnc(SCC2=C(C(=O)O)N3C(=O)[C@@H](NC(=O)Cn4cnnn4)[C@H]3SC2)s1,"activity change, negative = inhibition",[2]; at 17.2 µM (top of the series),6.59%
COc1ccc(CCN(C)CCCC(C#N)(c2cc(OC)c(OC)c(OC)c2)C(C)C)cc1OC (configuration not stated),"activity change, negative = inhibition",[2]; at 17.2 µM (top of the series),-6.26%
COc1cc(C(=O)OCCCN2CCCN(CCCOC(=O)c3cc(OC)c(OC)c(OC)c3)CC2)cc(OC)c1OC,"activity change, negative = inhibition",[2]; at 17.2 µM (top of the series),24.5%
same,"activity change, negative = inhibition",[2]; at 38 µM (top of the series),15.7%
CCn1nc(C(=O)O)c(=O)c2cc3c(cc21)OCO3,"activity change, negative = inhibition",[2]; at 17.2 µM (top of the series),-3.87% and 14.9%
same,"activity change, negative = inhibition",[2]; at 38 µM (top of the series),-2.22%
CN(C)CC/C=C1\c2ccccc2COc2ccccc21,"activity change, negative = inhibition",[2]; at 17.2 µM (top of the series),22.2%
same,"activity change, negative = inhibition",[2]; at 38 µM (top of the series),23.8%
same,Potency,[3],12.6 µM (active) and 5.01 µM (active) and 15.8 µM (active)
CCO/C([O-])=N/c1c[n+](N2CCOCC2)no1,"activity change, negative = inhibition",[2]; at 17.2 µM (top of the series),-2.58% and 9.89%
same,"activity change, negative = inhibition",[2]; at 38 µM (top of the series),19.4%
same,Potency,[3],inactive
